# Source: PubChem BioAssay (National Center for Advancing Translational Sciences (NCATS))
# The list is not random: actives were taken first. Their share in the collection is about 10%.
# 3T3 cytotox – kills NIH 3T3 cells | NIH 3T3 viability, CellTiter-Glo ATP luminescence, 48-72 h | Potency, µM (series often up to 96.7 µM), inactives show at the top dose activity change, negative = cytotoxicity, hits mostly inhibitors | actives 4.3% (n = 94,000) | AID 1345082; further: nearly all actives have a fitted effect of over 55% in size
#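 Cells were seeded at 400 per well, treated with pin-transferred compound, and kept 48 or 72 hr at 37 °C before CellTiter-Glo addition and luminescence imaging of cellular ATP.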
# FLuc inh – blocks purified firefly luciferase enzyme activity. P08659. purified P. pyralis luciferase, luminescence, biochemical. Potency, µM (doses to about 115 µM), actives largely listed as inhibitors. actives 2.5% (n = 76,000). AID 1347043; further: nearly all actives have a fitted effect of over 65% in size
# Target sequence (P08659 whole entry, looked up): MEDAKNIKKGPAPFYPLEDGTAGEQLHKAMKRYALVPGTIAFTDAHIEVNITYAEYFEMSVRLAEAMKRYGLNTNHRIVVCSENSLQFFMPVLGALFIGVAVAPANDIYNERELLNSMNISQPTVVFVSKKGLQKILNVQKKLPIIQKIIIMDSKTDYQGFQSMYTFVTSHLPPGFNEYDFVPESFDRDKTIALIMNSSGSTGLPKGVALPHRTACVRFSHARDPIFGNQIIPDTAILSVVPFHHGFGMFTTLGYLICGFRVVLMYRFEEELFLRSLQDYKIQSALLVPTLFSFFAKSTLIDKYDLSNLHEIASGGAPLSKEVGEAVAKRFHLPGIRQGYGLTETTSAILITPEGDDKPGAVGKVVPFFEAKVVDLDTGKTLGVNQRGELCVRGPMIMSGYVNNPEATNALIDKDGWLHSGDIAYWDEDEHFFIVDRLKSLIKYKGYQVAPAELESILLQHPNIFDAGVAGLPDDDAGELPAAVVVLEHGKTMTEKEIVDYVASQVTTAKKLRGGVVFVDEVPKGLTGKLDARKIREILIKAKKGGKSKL
#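 Luminescence read by CCD imager after adding enzyme (10nM final) to wells holding compound, titrated in qHTS. Substrates 10uM each D-luciferin and ATP; buffer 50mM Tris acetate pH 7.5, 10mM Mg acetate, Tween-20, BSA.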
# HEK cytotox – kills HEK 293 cells | HEK 293 viability, ATP luminescence (CellTiter-Glo), 48-72 h | Potency, µM (series often up to 115 µM), for the others: at the highest dose activity change, negative = cytotoxicity, most hits filed as inhibitors | actives 6.6% (n = 94,000); further: nearly all actives have a fitted effect of over 60% in size
#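 250 HEK 293 cells/well; compound by pintool; incubated 48 or 72 hr at 37 degree Celsius; CellTiter-Glo added, 10 min RT, luminescence imaged.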
# hNpr1 antagonist – antagonists of human natriuretic peptide receptor Npr1 | AID 1347048 | HEK293 hNpr1 GloSensor cGMP, ANP-stimulated luminescence | actives 1.6% (n = 76,000) | P16066 | Potency, µM (highest dose often 46.3 µM), for inactives: top-dose activity change, negative = inhibition, actives largely listed as inhibitors; calls by dose curve; further: nearly all actives have a fitted effect of over 60% in size
#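 Compound pre-incubated 30 min at room temperature on GloSensor-loaded HEK293 cells stably carrying hNpr1 and the pGS-40F cGMP biosensor. Stimulation uses hNppA at 0.1 nM final; luminescence is taken at baseline and 20 min post-agonist.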
# GPT2 inh – inhibitors of human GPT2 alanine aminotransferase; actives 0.25% (n = 100,000); Recombinant GPT2, coupled pyruvate oxidase/HRP Amplex Red fluorescence; Potency, µM (highest dose often 57.7 µM), inactives show at the highest dose activity change, negative = inhibition, actives largely listed as inhibitors; AID 1671188; further: nearly all actives have a fitted effect of over 60% in size
#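 Fluorescence read-out: pyruvate from GPT2 turnover coupled to pyruvate oxidase, HRP and Amplex Red (0.2mM ThPP, 0.2U/mL PO and HRP, 50uM Amplex final). Substrates 250uM a-KG, 2mM L-alanine; enzyme 10ng/uL; 30 min RT.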
# The depositor's hits bear a star; i = inactive; u = inconclusive; x = no result given; ! = repeats disagree; [ ] = another dose, or the depositor's remark. Unless noted, the call rests on the fitted dose curve; in most records, active means well fitted curve in the direction sought with a large enough effect; inconclusive means small, poorly fitted or top-dose-only effect, or another doubt; inactive means no such curve, though single readings can be large; an effect the other way counts as inactive or inconclusive. On the % scale 0 is the no-effect control and ±100 the full control effect; potency means the concentration at half of the fitted maximal effect.
SMILES,3T3 cytotox,FLuc inh,HEK cytotox,hNpr1 antagonist,GPT2 inh
COc1ccc(-c2ccccc2C(=O)NCc2ccc(F)cc2F)nn1,-13%,x,-9%,x,x
CCOCC1(C)COc2ccc(C(=O)NCCc3ccccc3)cc2N1 (stereo not given),u,22µM*,u,-5%[70.6 µM],-6%[88.5 µM]
Cc1noc(C)c1C(=O)N1CC(N2C(=O)c3c(c(C)nn3-c3ccccc3)C2C(C)C)C1 (stereo not given),3%,x,-8%,x,x
Cc1cc(O)c2c(c1)C(=O)c1cc(O)cc(O)c1C2=O,x,x,x,x,-20%
COC[C@H]1CCCN1Cc1nc(C2(O)CCN(Cc3ccccc3C(F)(F)F)CC2)cs1,-35%,i,u,3%,-10%
COC(=O)[C@@H]1Cc2c([nH]c3ccccc23)[C@H]2C[C@H](NCc3cccs3)C[C@@H](c3ccc(F)cc3)N21,22µM*,i,28µM*,1%,-4%
Cc1cc(=O)n(CC(=O)Nc2cc(Cl)ccc2C)c(N(C)Cc2ccccc2)n1,u,i,25µM*,-3%,-9%
CC(C)Cn1c(=O)c(C(=O)NCc2cccs2)nc2cccnc21,u,x,u,x,-13%[88.5 µM]
Cc1ccc(Nc2ccnc(N3CCCC(C(=O)N4CCCC4)C3)n2)cc1 (stereo not given),28µM*,x,u,x,1%
O=C(Nc1ccc(Cl)cc1)c1ccc(Cn2ccn3nc4c(c3c2=O)CCCC4)cc1,-9%,i,u,-3%,0%
CC1(CNc2ccccc2)COc2ccc(C(=O)NCCc3ccccn3)cc2N1 (stereo not given),u,i,100µM*,-2%[70.6 µM],-1%[88.5 µM]
Cc1noc(C)c1-c1cc2c(cc(C)n2CCN(C)C)c(-c2cccc(O)c2)n1,u,i,56µM*,-12%[70.6 µM],-1%[88.5 µM]
COc1ccc(CN2CCOC[C@H]2c2ncc(C(C)(C)C)[nH]2)cc1,-15%[138 µM],i,-30%[172 µM],3%[70.6 µM],-7%[88.5 µM]
COc1ccc(C(=O)N2CCCN(C)c3ccccc32)c(C)c1,u,i,45µM*,-2%,i
CCOc1ccc(NC(=O)Cn2c(Nc3cc(C)cc(C)c3)nc(C)cc2=O)cc1,32µM*,i,u,-27%,-14%
O=C(NC1CCCC1)N1CCC(C(=O)N2CCC(N3CCCC3=O)CC2)CC1,-17%,x,i,x,i
Cc1nn(-c2ccccc2)c(C)c1[C@@H]1C=C[C@@H](NC(=O)CCCC(=O)O)C1,i,i,i,6%[70.6 µM],i
Cc1ccc(-c2noc([C@@H]3C[C@H](NS(=O)(=O)c4ccc(C)cc4)CN3C)n2)cc1,89µM*,22µM*,71µM*,u,u
CC(=O)N1CCN(C(=O)c2nc3sccn3c2-c2ccc(C)cc2)CC1,-13%,x,-5%,x,1%
c1ccc(CCN2CCNc3cc(NCc4cccnc4)ncc3C2)cc1,50µM*,i,50µM*,4%[70.6 µM],i
Cn1ncc2c(C(=O)N3CCC(Cc4ccccc4)CC3)cc(-c3ccccc3C(F)(F)F)nc21,28µM*,x,40µM*,x,x
O=C(c1ccc(Cl)cc1)N1CCNc2cnc(Nc3cccc(C(F)(F)F)c3)nc2C1,22µM*,i,32µM*,u,-12%
CN1CCCC2(C1)CN(Cc1cccnc1)c1ccc(C(=O)Nc3ccccc3)cc12 (stereo not given),89µM*,i,u,4%[70.6 µM],-1%[88.5 µM]
C[S+](=O)([O-])c1ccc(-c2cc3c(cn2)CN(Cc2ccccc2)CCN3)cc1,u,u,u,-3%[70.6 µM],-4%[88.5 µM]
Cc1ccc(C2Cn3nnc(C(=O)N4CCC(C(=O)NCc5cc(F)ccc5F)CC4)c3CO2)cc1 (stereo not given),-13%,35µM*,-21%,-2%,3%
SMILES,3T3 cytotox,FLuc inh,HEK cytotox,hNpr1 antagonist,GPT2 inh
CCOc1ccc(NC(=O)CCC2CCCN(S(=O)(=O)c3cccc(F)c3)C2)cc1 (stereo not given),-22%,x,35µM*,x,i
CN1c2cc(C(=O)Nc3cccc(Br)c3)ccc2C(=O)N2CCCCCC21 (stereo not given),u,u,u,1%,1%
COCCOCc1ccc(CC2CCN(C(=O)c3ccc(OC)cc3OC)CC2)cc1,u,x,32µM*,x,-4%
O=C(NCc1ccc2c(c1)OCO2)c1nc(-c2ccc(Cl)cc2Cl)c2ccccn12,u,i,32µM*,4%,i
Cc1c(CC(=O)NC(C)C)c2c(n1Cc1ccccc1F)CCCC2=O,-4%,45µM*,u,-7%,i
O=C(Nc1ccccc1CCc1ccccn1)C1CCN(c2cnn(Cc3ccccc3)c(=O)c2)C1 (stereo not given),u,i,u,-17%,i
OCc1ccc(CN2C[C@H](O)C[C@H]2c2nc(-c3ccc(OC(F)(F)F)cc3)no2)o1,u,45µM*,u,-12%[70.6 µM],u
COc1cccc(Nc2ccc3c(n2)C(C)(C(=O)NCC2CC2)CN(C)C3)c1 (stereo not given),u,u,u,-13%[70.6 µM],-9%[88.5 µM]
Cc1nn(-c2ccccn2)c(C)c1[C@@H]1C=C[C@@H](NC(=O)NCc2ccccc2)C1,u,u,u,-26%[70.6 µM],3%[88.5 µM]
COc1ccc(-c2cccc(CN)c2)cc1,u,x,u,x,-10%[88.5 µM]
Cc1ccc(O)cc1Nc1ccnc(Nc2cccc(C(N)=O)c2)n1,x,x,x,x,2%
Cc1cnc(CC2CCN(C(=O)C3COc4ccccc4O3)CC2)n1Cc1ccc(F)cc1 (stereo not given),u,i,u,-2%,i
Cc1ccccc1CN1CCc2nc(C(=O)Nc3ccccc3)oc2CC1,u,u,40µM*,10µM*,1%[88.5 µM]
Cc1nn2c(c1-c1ccccc1OCc1ccccc1)N(C(=O)C(C)C)CCC2,89µM*,i,32µM*,-1%[70.6 µM],-9%[88.5 µM]
COc1cccc(-c2ccc(C(=O)NCCNC(=O)c3ccccc3F)cc2)c1,-28%,x,89µM*!,x,x
C#CCNC(=O)C1CCCN(c2ccnc3ccnn23)C1 (stereo not given),-11%[138 µM],x,-3%[172 µM],x,-15%[88.5 µM]
Cc1ccc(NC(=O)N2CCC(CCNC(=O)c3ccccn3)CC2)cc1F,u,x,u,x,i
Cc1cc(C)cc(-c2ccc(CN3CCCC(NC(=O)NC(C)C)C3)cc2)c1 (stereo not given),-26%,x,-27%,x,0%
CCn1cc(CN2CCC(N3CC(OCCOC)C34CCCCC4)CC2)cn1 (stereo not given),-22%,i,-16%,-1%,i
CCn1cc(S(=O)(=O)N2CCC[C@H](n3c(=O)n(CC4CC4)c4cccnc43)C2)cn1,-24%,i,40µM*,5%,0%
